Screening results (PubChem BioAssay)
RORg inh = inhibitors of mouse ROR gamma transcriptional activity; P51450; Drosophila S2 Gal4-RORgamma UAS-luciferase reporter, 20 h; Potency, µM (top dose mostly 53.6 µM), for inactives: at the highest dose activity change, negative = inhibition, actives largely listed as inhibitors; 5.4% of 310,000 active; AID 2551; also: nearly all actives have a fitted effect of over 60% in size
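A Gal4/UAS one-hybrid system in insect cells: metallothionein-promoter Gal4–ROR gamma fusion plus Photinus luciferase reporter. Copper sulfate 700 uM final, 20 hr ambient incubation, luminescent detection after 10 min with reagent.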
ALDH1A1 block = inhibitors of human aldehyde dehydrogenase 1A1. Purified ALDH1A1, NADH fluorescence, propionaldehyde substrate. Potency, µM (top dose mostly 75.3 µM), inactives show top-dose activity, negative = inhibition, most hits filed as inhibitors. 7.3% of 220,000 active; active = well fitted inhibition curve with a large enough effect, not every such curve was filed as active; inconclusive = small, poorly fitted or top-dose-only effect, or another doubt; inactive = no such curve, though single readings can be large or run the other way;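 also: plate controls were no enzyme wells and a reference inhibitor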
Gal4-VP16 FLuc = counter-screen for ROR gamma inhibitors: Gal4-VP16 reporter; Drosophila S2 Gal4-VP16 UAS-luciferase, luminescence, 20 h; Potency, µM (titrated, usually from 53.6 µM), for inactives: top-dose activity, negative = inhibition, usual class: inhibitors; 3.5% of 310,000 active; AID 2546;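 also: Gal4-VP16 expression switched on by copper sulfate through the metallothionein promoter; nearly all actives have a fitted effect of over 50% in size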
Sfp PPTase inh = Sfp phosphopantetheinyl transferase inhibition; Q9F4F7; Biochemical Sfp PPTase activity, qHTS; Potency, µM, inactives show largest response in the series, negative = inhibition, usual class: inhibitors; 3.5% of 310,000 active; AID 1490;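 also: the enzyme is Sfp with the accession as filed and its product quenches rhodamine fluorescence; 0% = enzyme reaction without inhibitor and -100% = no enzyme wells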
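Step 1, compound plus 15 nM Sfp-PPTase, 15 min, room temperature. Step 2, add rhodamine-CoA (5 uM) and BHQ-2-YbbR (12.5 uM). Step 3, read 525/598 nm fluorescence at 0 and 30 min.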
PLK1 PBD inh = PLK1 (human) polo-box domain binding inhibition. Plk1 PBD binding of FITC phosphopeptide, fluorescence polarization. Potency, µM, without a hit: max response, negative = inhibition, actives largely listed as inhibitors. 2.8% of 360,000 active. AID 720504; also: series mostly up to about 57 µM; nearly all actives have a fitted effect of over 65% in size
Target sequence (P53350 whole entry, looked up, the tested form may be a part): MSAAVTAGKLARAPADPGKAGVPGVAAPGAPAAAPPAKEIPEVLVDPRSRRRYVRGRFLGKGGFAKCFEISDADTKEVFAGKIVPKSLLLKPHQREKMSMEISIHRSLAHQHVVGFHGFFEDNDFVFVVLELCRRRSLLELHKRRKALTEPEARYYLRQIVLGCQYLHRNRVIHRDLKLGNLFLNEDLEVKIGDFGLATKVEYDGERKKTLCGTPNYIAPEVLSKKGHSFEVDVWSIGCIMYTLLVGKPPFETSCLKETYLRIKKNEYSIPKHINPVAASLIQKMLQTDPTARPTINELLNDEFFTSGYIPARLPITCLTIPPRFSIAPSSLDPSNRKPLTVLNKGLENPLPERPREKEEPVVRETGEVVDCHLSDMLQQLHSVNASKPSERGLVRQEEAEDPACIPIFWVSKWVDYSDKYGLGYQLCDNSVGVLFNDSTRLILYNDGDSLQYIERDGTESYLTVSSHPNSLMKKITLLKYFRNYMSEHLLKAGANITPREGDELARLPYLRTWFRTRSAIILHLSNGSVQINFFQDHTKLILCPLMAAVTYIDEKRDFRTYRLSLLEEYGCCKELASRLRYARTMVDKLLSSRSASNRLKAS
Numbers without * were called inactive; ? = inconclusive; · = no result shown; [ ] = remark or other dose. Hits are enriched below; roughly 12% of the tested compounds scored in any of these assays. Unless noted, calls follow the shape of the dose curve; as a rule, active = well fitted curve in the direction sought with a large enough effect; inconclusive = small, poorly fitted or top-dose-only effect, or another doubt; inactive = no such curve, though single readings can be large; an effect the other way counts as inactive or inconclusive. Unless noted, % is scaled to controls: 0 for no effect and ±100 for the full control effect; potency is read from the fitted curve at half-maximal effect.

SMILES	RORg inh	ALDH1A1 block	Gal4-VP16 FLuc	Sfp PPTase inh	PLK1 PBD inh
CC1(C(=O)NS(=O)(=O)c2ccc(Cl)cc2)CCN1C(=O)C1CC1 (centres undefined)	·	·	·	·	-11%
C=CS(=O)(=O)c1c2cc(OC)ccc2nc2ccc(OC)cc12	·	·	·	·	2.7µM*
CC(=O)N1CCN(C(=S)c2ccc(-c3ccc(Cl)cc3)o2)CC1	5%	0%	-9%	32µM*	4.7µM*
CCc1nc2ccc(C(=O)NCCOc3ccc(OC)cc3)cn2c1N(CCC(C)C)CCN(C)C	·	·	·	·	-13%
COc1ccc(Cl)cc1NC(=O)COC(=O)c1c(-c2ccccc2)noc1C	·	·	·	·	4%
CCCN1C2CCCC1CC(NC(=S)Nc1cc(C)cc(C)c1)C2 (centres undefined)	-26%	2%	15%	16%	-10%
COc1ccc(CNc2ncnc3sccc23)cc1	?	·	?	4%	-7%
Cn1nc(C(C)(C)C)cc1N1C(=O)CCC1(C)C(=O)Nc1ccc2c(c1)OCCO2 (centres undefined)	·	·	·	·	-3%
COc1cc(/C=N/n2c(C)nnc2C)cc(OC)c1OC	-11%	?	-7%	21%	-2%
Cc1ccc(NC(=O)CSC2=C(C#N)C(c3ccc4c(c3)OCO4)C3=C(CCCC3=O)N2)c(C)c1 (centres undefined)	36%	14µM*	-22%	-15%	-14%
Cc1nn2c3c(cnc2c1-c1ccccc1)C(=O)CC(c1ccccc1)C3 (centres undefined)	-5%	?	-3%	6%	-1%
O=C(CCCOc1ccccc1)Nc1nc2ccccc2[nH]1	7.1µM*	8%	-7%	14%	-6%
COC(=O)[C@@H](NC(=O)O[C@H]1C(=O)c2cc(OC)ccc2O[C@@H]1c1ccc(OC)c(Br)c1)C(C)C	5%	?	3%	-5%	·
COCC(=O)N1CCC2(CCCN(c3ccncc3)C2)CC1	-3%	2%	-3%	5%	·
CCOC(=O)c1c(C)oc2c1cc(NS(=O)(=O)c1ccc(C(=O)O)cc1)c1ccccc12	-2%	·	-9%	56µM*	27µM*
COc1ccccc1Cn1c(SCC(N)=O)nc2c(oc3ccccc32)c1=O	26%	1.3µM*	-16%	-14%	?
C[C@@]1(C(NC(=O)c2ccccc2)c2ccc(-c3ccccc3)cc2)C[C@H]1C1CCCCC1 (some centres undefined)	9%	6%	0%	17%	·
Cc1ccc2nc3nc4ccc[nH]c4cc3c2c1	?	-1%[13.5 µM]	2%[10 µM]	-5%	·
Cn1cccc1C(=O)N1CCC2(CC1)CCN(c1ccc(-c3ccccc3)cc1)CC2	-22%	10%	-2%	1%	·
O=Cc1[nH]c2ccccc2c1N(C(=O)CCl)c1ccc([N+](=O)[O-])cc1	36%	7.9µM*	-9%	-6%	-8%
CSc1nc(SCCO)c2sc3nc(-c4ccco4)c4c(c3c2n1)CC(C)(C)OC4	9%	?	-10%	20µM*	-20%
CC(=O)c1ccc(NC(=O)COC(=O)c2ccccc2Nc2ccccc2)cc1	-5%	?	?	17%	27µM*
C/C=C/c1cccc(-c2nc(C(=O)NC3CCC3)cc3c2[C@@H](CCO)N(S(=O)C(C)(C)C)C3)c1 (some centres undefined)	·	·	·	·	-19%
CCOC(=O)c1cnc2c(OC)cccc2c1Nc1ccc2c(c1)OCCO2	16µM*	?	18µM*	-14%	6%
COC(=O)N1[C@H]2CC[C@@]3(C)C=C(C)O[C@]1(C)C3c1ccccc12	17%	19%	-3%	-4%	·
SMILES	RORg inh	ALDH1A1 block	Gal4-VP16 FLuc	Sfp PPTase inh	PLK1 PBD inh
CCCCOCCCNC(=O)C[C@@H]1C[C@@]2(C(=O)OCC)CCCC=C2N(Cc2ccc3c(c2)OCO3)C1=O	·	·	·	·	-14%
CSc1ncccc1C(=O)OCC(=O)N(C)Cc1ccc(C)cc1	·	·	·	·	-8%
O=C(c1cn(-c2ccccc2)nc1-c1ccc(Br)cc1)N1CCOCC1	39%	-2%	4%	20%	-5%
CN(C)c1nc2c(Br)c(Br)c(Br)c(Br)c2[nH]1	·	-12%	·	·	·
CCOC(=O)c1ccc(NC(=O)CSCc2ccco2)cc1	4%	2.2µM*	4%	-38%	?
Cc1oc2c(cc(NS(=O)(=O)c3ccc4c5c(cccc35)C(=O)N4)c3ccccc32)c1C(=O)OC(C)C	0%	?	0%	-27%	-7%
COCCCNC(=O)C[C@H]1C[C@H](C(=O)N(C(C)C)C(C)C)[C@@]2(C)c3[nH]c4cc(-c5ccco5)ccc4c3CCN2C1=O	·	·	·	·	-12%
Cc1ccc(NC(=O)c2nc[nH]c2C(=O)N2CCC(C)CC2)cc1	8.9µM*	·	?	16%	-9%
O=C(CSCC(=O)Nc1nc(-c2ccc3c(c2)OCO3)cs1)Nc1nccs1	6%	22µM*	-3%	-20%	-21%
COCCNC(=O)C/C(C)=N/NC(=O)C(=O)NC1CCCCC1	-15%	1%	4%	-13%	24µM*
CCOc1ccccc1C1C(C#N)=C(N)Oc2n[nH]c(CC)c21 (centres undefined)	-14%	?	-5%	9%	?
COc1ccc([C@]23Cc4ccccc4C(O2)c2c(cc(C)n(Cc4ccccc4)c2=O)O3)cc1	4%[10 µM]	·	?	7%	·
CC(=O)c1cccc(-c2ccnc3c2CC(C(=O)Nc2cccc(NS(C)(=O)=O)c2)O3)c1 (centres undefined)	·	·	·	·	-3%
CCOC(=O)c1c(C)[nH]c(C(=O)/C(C#N)=C/c2ccc(OCC)cc2)c1C	-2%	3.2µM*	-6%	-13%	-23%
CC(=O)c1ccc(Sc2nnnn2-c2ccccc2)c([N+](=O)[O-])c1	8.9µM*	16µM*	11µM*	-9%	-5%
CC(C)(C)n1nnnc1C(c1ccccc1)N1CCN(c2ncccc2C(F)(F)F)CC1 (centres undefined)	·	·	·	·	1%
O=C(NCc1ccccn1)[C@@H]1CCCN1C(=O)[C@@H]1CCCN1	·	·	·	·	-2%
COc1ccc(OC)c2[nH]c(=O)c(CCNC(=S)NC(C)(C)C)cc12	4.5µM*	-11%	11µM*	8%	-10%
O=C(C(=O)N1CCc2ccccc2C1)c1cn(CC(=O)N2CCCC2)c2ccccc12	?	6%	-6%	9%	-8%
C=CCn1c(=S)[nH]c2scc(-c3cccs3)c2c1=O	0.63µM*	13µM*	0.79µM*	11%	-11%
Cc1ccc(-c2cc3nc(-c4ccccc4)cc(N4CCOCC4)n3n2)cc1	?	-2%	21%	-17%	27µM*
CN(C)CC(O)Cn1c2ccc(Br)cc2c2cc(Br)ccc21 (centres undefined)	·	6%	·	?	·
Cc1[nH]c2ccccc2c1C(=O)CN1C(=O)C(=O)N(C2CCCC2)C1=O	26%	2%	-11%	7%	0%
